Assay results taken from PubChem BioAssay (Tox21).
A number with no mark means an inactive call. Inconclusive results are not listed. Where a call stands in place of a potency, no number is given. Activity calls are given as the source filed them. Unless noted, calls follow the shape of the full dose curve.

Legend:
[1] = Nuclear factor erythroid 2-related factor 2/antioxidant responsive element (Nrf2/ARE) small molecule agonists: qHTS cell viability counter screen in human keratinocytes (AID 1919968; active = well fitted curve in the direction sought with a large enough effect in the repeat runs; an effect the other way counts as inactive or inconclusive; also: nearly all actives have a fitted effect of over 55% in size; also: potency is read from the fitted curve at half-maximal effect)
Summary of the method: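 Cells of the KeratinoSens line were plated at 1,500 per well and left for 5 h before compound transfer from DMSO stocks. After a 23 h incubation (37 C, 5% CO2), CellTiter-Fluor was added. Signal was taken as fluorescence intensity 1 h later.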

[2] = biological target: Gonadotropin-releasing hormone receptor (Homo sapiens) (UniProt P30968); assay: Human gonadotropin-releasing hormone receptor (GnRHR) small molecule agonists, calcium flux assay in GnRHR-HEK293 cells (AID 1920063); also: nearly all actives have a fitted effect of over 35% in size
Gonadotropin-releasing hormone receptor (Homo sapiens), sequence (P30968 whole entry, looked up): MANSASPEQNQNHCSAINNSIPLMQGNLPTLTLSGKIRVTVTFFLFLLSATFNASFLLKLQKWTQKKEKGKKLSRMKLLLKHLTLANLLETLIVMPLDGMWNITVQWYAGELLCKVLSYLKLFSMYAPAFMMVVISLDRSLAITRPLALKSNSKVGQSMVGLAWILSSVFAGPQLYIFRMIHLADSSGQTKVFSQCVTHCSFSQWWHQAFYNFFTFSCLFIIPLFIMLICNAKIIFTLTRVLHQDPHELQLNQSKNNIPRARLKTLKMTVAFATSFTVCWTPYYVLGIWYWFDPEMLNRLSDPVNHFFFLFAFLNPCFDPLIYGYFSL
Summary of the method: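 Compounds dissolved in DMSO are pin-transferred onto dye-loaded GnRHR-HEK293 cells, which were seeded 18 h before at 37 C/5% CO2. Calcium signal is read as fluorescence intensity at 1 s intervals for 3 min.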

[3] = biological target: KiSS-1 receptor (Homo sapiens) (UniProt Q969F8); assay: Human kisspeptin (KISS1R) small molecule agonists, calcium flux assay in KISS1R-HEK293 cells (AID 1920064; active = well fitted curve in the direction sought with a large enough effect in the repeat runs; an effect the other way counts as inactive or inconclusive)
KiSS-1 receptor (Homo sapiens), sequence (Q969F8 whole entry, looked up): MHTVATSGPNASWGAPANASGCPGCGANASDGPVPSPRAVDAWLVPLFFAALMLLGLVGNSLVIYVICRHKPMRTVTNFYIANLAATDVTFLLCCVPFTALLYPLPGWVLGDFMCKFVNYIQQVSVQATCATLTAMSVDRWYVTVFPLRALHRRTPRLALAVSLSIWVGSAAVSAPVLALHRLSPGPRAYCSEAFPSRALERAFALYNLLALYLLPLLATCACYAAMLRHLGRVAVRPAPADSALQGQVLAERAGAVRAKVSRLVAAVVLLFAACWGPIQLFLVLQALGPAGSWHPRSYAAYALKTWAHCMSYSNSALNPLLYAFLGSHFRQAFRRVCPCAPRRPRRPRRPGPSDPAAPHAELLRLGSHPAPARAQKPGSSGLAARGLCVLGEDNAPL
Summary of the method: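 Cell line: HEK293, stable human KISS1R. Dye loading 1 h at 37 C after 18 h culture. Read: kinetic fluorescence, 480/540 nm, 3 min at 1 s intervals.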

[4] = G protein-coupled receptor (GPCR) small molecule agonists, calcium flux assay: HEK293 wild type cell line counter screen (AID 1920065)
Summary of the method: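 Tox21 10K compounds, 15 concentrations each in triplicate, pin-transferred in DMSO onto dye-loaded cells; kinetic read at 480/540 nm for 3 min, 1 s intervals.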

[5] = p53 small molecule agonists, cell-based qHTS assay with human liver microsomes (AID 1963577);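 also: p53 response element beta-lactamase reporter cells with liver microsomes plus NADPH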
Summary of the method: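 Steps: plate p53RE-bla cells, incubate 5 h at 37 C; add compound in DMSO; add microsomes (0.5 mg/mL final) and NADPH (0.5 mg/mL final); incubate 16 h at 37 C; add LiveBLAzer, 2 h RT; read fluorescence.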

[6] = p53 small molecule agonists, cell-based qHTS assay with rat liver microsomes (AID 1963578)
Summary of the method: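 Metabolic activation is supplied by rat liver microsomes with NADPH (each 0.5 mg/mL final). p53RE-bla cells incubate with compound 16 h at 37 C; reporter activity is measured by LiveBLAzer fluorescence.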

[7] = p53 small molecule agonists, cell-based qHTS assay with human liver microsomes: qHTS cell viability counter screen (AID 1963579); also: nearly all actives have a fitted effect of over 45% in size
Summary of the method: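 After the 460/530 nm beta-lactamase read, CellTiter-Glo was added to the same wells and luminescence measured after 30 min at room temperature, giving viability of p53RE-bla cells treated 16 h with compounds plus microsomes and NADPH.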

[8] = p53 small molecule agonists, cell-based qHTS assay with rat liver microsomes: qHTS cell viability counter screen (AID 1963580); also: nearly all actives have a fitted effect of over 45% in size
Summary of the method: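 After the beta-lactamase ratio was read, CellTiter-Glo was added to the same wells and luminescence measured at 30 min; cells had been treated 16 h at 37 C with compounds, rat liver microsomes and NADPH (0.5 mg/mL final each).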

[9] = p53 small molecule agonists, cell-based qHTS assay: qHTS cell viability counter screen (AID 1963581); also: nearly all actives have a fitted effect of over 45% in size
Summary of the method: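 ATP content measured by luminescence in HCT-116 p53RE-bla cells treated 16 h at 37 C, same wells as the reporter screen.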

[10] = p53 small molecule agonists, cell-based qHTS assay (AID 1963582; active = well fitted activation curve with a large enough effect in the signal ratio in the repeat runs, not every such curve was filed as active; the % refers to the signal ratio)
Summary of the method: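 16 h compound exposure (37 C) of p53 response element–bla cells, preceded by 5 h recovery at 37 C/5% CO2; read-out via LiveBLAzer B/G FRET substrate, 2 h RT, fluorescence intensity.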

[11] = biological target: 5-hydroxytryptamine receptor 2A (Homo sapiens) (UniProt P28223); assay: 5-hydroxytryptamine receptor 2A (HTR2A) small molecule antagonists, cell-based qHTS assay (AID 1963586); also: nearly all actives have a fitted effect of over 45% in size
5-hydroxytryptamine receptor 2A (Homo sapiens), sequence (P28223 whole entry, looked up): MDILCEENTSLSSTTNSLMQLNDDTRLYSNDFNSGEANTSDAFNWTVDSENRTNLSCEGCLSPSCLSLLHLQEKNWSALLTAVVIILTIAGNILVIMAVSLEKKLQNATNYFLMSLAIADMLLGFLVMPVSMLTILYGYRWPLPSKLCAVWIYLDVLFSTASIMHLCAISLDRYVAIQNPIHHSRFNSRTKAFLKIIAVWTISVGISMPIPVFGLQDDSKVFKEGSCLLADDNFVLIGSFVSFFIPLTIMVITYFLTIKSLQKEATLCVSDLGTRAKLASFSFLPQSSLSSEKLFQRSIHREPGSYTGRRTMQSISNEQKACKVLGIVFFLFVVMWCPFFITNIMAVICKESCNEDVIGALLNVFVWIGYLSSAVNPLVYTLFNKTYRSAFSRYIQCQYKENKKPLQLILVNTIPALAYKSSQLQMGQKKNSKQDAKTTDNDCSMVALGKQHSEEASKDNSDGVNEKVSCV
Summary of the method: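 CHO cells stably expressing human HTR2A were plated for 18 h at 37 C, then loaded with calcium dye for 1 h. Compounds were preincubated 5 min at room temperature before DOI (4 nM solution) was added. Kinetic fluorescence was read for 3 min.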

[12] = biological target: 5-hydroxytryptamine receptor 2A (Homo sapiens) (UniProt P28223); assay: 5-hydroxytryptamine receptor 2A (HTR2A) small molecule agonists, cell-based qHTS assay (AID 1963587); also: nearly all actives have a fitted effect of over 30% in size
Summary of the method: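 CHO cells stably expressing human HTR2A, plated 18 h, loaded with calcium dye 1 h at 37 C. Agonist mode: compounds added and intracellular calcium fluorescence recorded kinetically for 2 min at 1 sec intervals.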

[13] = biological target: Muscarinic acetylcholine receptor M1 (Homo sapiens) (UniProt P11229); assay: Cholinergic receptor muscarinic 1 (CHRM1) small molecule agonists, cell-based qHTS assay (AID 1963589); also: nearly all actives have a fitted effect of over 35% in size
Muscarinic acetylcholine receptor M1 (Homo sapiens), sequence (P11229 whole entry, looked up): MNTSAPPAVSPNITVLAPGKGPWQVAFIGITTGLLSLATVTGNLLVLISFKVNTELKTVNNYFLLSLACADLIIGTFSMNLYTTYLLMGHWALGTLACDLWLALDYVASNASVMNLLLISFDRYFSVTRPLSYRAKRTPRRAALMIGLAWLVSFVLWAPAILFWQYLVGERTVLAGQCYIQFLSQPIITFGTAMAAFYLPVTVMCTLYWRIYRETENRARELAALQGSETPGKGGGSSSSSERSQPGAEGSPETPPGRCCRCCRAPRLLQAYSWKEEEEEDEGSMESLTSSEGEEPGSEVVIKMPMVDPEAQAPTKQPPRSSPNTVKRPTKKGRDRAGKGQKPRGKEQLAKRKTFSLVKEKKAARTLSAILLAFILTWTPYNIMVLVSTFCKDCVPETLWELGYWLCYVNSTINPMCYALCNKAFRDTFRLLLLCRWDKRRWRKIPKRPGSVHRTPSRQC
Summary of the method: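 Homogeneous fluorescence calcium flux, agonist mode. Human M1-expressing CHO cells; compound dosed at 15 concentrations, three independent runs; signal sampled every 1 sec.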

[14] = cAMP Responsive Elements (CRE) small molecule agonists, cell-based qHTS assay (AID 1963590)
Summary of the method: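 HEK 293T cells stably bearing CRE-bla were plated at 2,000 cells per well and rested 18 h. Compounds, positive controls or DMSO were added for 3 h at 37 C. LiveBLAzer B/G substrate was then loaded for 2 h at room temperature.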

[15] = cAMP Responsive Elements (CRE) small molecule antagonists, cell-based qHTS assay (AID 1963591; active = well fitted inhibition curve with a large enough effect in the signal ratio in the repeat runs, not every such curve was filed as active; the % refers to the signal ratio)
Summary of the method: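 First, CRE-bla HEK293T cells settled 18 h at 37 C. Next, compound and 0.25 uM final NKH477 were applied for 3 h. Last, LiveBLAzer B/G substrate was loaded for 2 h at room temperature.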

[16] = biological target: Beta-2 adrenergic receptor (Homo sapiens) (UniProt P07550); assay: Adrenergic beta2 receptor (ADRB2) small molecule antagonists, cell-based qHTS assay (AID 1963592); also: series mostly up to about 92 µM; nearly all actives have a fitted effect of over 50% in size
Beta-2 adrenergic receptor (Homo sapiens), sequence (P07550 whole entry, looked up): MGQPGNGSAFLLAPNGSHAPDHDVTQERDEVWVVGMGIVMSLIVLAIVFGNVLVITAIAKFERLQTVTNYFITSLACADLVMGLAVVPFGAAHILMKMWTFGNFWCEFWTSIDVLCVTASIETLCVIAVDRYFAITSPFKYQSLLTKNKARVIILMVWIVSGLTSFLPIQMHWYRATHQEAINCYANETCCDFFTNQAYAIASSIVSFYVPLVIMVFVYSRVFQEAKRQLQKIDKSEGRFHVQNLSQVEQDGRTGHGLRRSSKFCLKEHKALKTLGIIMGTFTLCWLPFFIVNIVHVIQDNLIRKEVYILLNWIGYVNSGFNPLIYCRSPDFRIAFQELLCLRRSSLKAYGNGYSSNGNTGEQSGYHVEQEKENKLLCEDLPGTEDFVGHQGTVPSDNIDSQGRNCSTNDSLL
Summary of the method: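 Assay format: CHO-ADRB2 cells, 18-20hr seeding at 37C/5% CO2, then compound plus 1nM isoproterenol agonist mix for 0.5hr RT. Homogeneous time-resolved fluorescence cAMP detection after 1hr, expressed as 665/615 nm ratio.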

[17] = biological target: Beta-2 adrenergic receptor (Homo sapiens) (UniProt P07550); assay: Adrenergic beta2 receptor (ADRB2) small molecule agonists, cell-based qHTS assay (AID 1963593);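 also: CHO cells stably overexpressing human ADRB2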
Summary of the method: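 CHO cells stably over-expressing ADRB2 were plated overnight at 37C, then dosed with compounds plus a stimulation mix containing 100uM IBMX and 25uM Ro-20-1724 for 0.5hr at room temperature. cAMP was measured by HTRF competition, 1hr.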

[18] = biological target: D(2) dopamine receptor (Homo sapiens) (UniProt P14416); assay: Dopamine D2 receptor (DRD2) small molecule agonists, cell-based qHTS assay (AID 1963594); also: nearly all actives have a fitted effect of over 35% in size
D(2) dopamine receptor (Homo sapiens), sequence (P14416 whole entry, looked up): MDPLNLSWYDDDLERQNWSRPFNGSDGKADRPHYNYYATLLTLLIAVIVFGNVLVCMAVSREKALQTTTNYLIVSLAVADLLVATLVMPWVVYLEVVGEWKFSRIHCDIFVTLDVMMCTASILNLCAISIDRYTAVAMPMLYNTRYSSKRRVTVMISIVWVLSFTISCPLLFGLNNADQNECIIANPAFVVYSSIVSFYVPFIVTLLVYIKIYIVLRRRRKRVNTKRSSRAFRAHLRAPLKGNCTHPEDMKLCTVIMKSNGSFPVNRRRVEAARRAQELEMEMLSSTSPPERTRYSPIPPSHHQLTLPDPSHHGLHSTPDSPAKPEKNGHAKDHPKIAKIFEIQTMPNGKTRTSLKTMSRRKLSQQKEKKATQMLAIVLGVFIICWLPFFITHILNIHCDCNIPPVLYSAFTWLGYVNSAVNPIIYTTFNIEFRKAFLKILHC
Summary of the method: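 HEK293 cells stably expressing human DRD2, pre-treated with PDE inhibitor Ro20-1724 (0.1 mM final) and compound 10 min at room temperature, then stimulated with NKH477 (200nM […]) for 30 min. cAMP read by HTRF (665/620 nm).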

[19] = biological target: D(2) dopamine receptor (Homo sapiens) (UniProt P14416); assay: Dopamine D2 receptor (DRD2) small molecule antagonists, cell-based qHTS assay (AID 1963595; active = well fitted inhibition curve with a large enough effect in the signal ratio in the repeat runs, with a control signal flat; the % refers to the signal ratio)
Summary of the method: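 DRD2-HEK293; 0.1 mM Ro20-1724; cpd 10 min RT; NKH477 200 nM + quinpirole 12 nM, 30 min RT; HTRF cAMP (cAMP-d2/anti-cAMP cryptate), 665/620 nm ratio after 1 h.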

[20] = biological target: Muscarinic acetylcholine receptor M1 (Homo sapiens) (UniProt P11229); assay: Cholinergic receptor muscarinic 1 (CHRM1) small molecule antagonists, cell-based qHTS assay (AID 1963588); also: nearly all actives have a fitted effect of over 40% in size
Summary of the method: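 Compounds were tested at 15 concentrations in three independent runs. Dye-loaded CHRM1-CHO cells were exposed 5 min at room temperature before stimulation by acetylcholine added at 50nM. Intracellular calcium was read kinetically on FDSS for 3 min.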

CO
Potency [1]: inactive
Potency [2]: inactive
Potency [3]: inactive
Potency [4]: inactive
Potency [5]: inactive
Potency [6]: inactive
Potency [7]: inactive
Potency [8]: inactive
Potency [9]: inactive
Potency [10]: inactive
Potency [11]: inactive
Potency [12]: inactive
Potency [13]: inactive
Potency [14]: inactive
Potency [15]: inactive
Potency [16]: inactive
Potency [17]: inactive
Potency [18]: inactive
Potency [19]: inactive

Brc1c(NC2=NCCN2)ccc2nccnc12
Potency [1]: inactive
Potency [2]: inactive
Potency [3]: inactive
Potency [4]: inactive
Potency [5]: inactive
Potency [6]: inactive
Potency [7]: inactive
Potency [8]: inactive
Potency [9]: inactive
Potency [10]: inactive
Potency [14]: inactive
Potency [16]: inactive
Potency [17]: inactive
Potency [18]: inactive
Potency [19]: inactive

NCCc1cnc[nH]1
Potency [1]: inactive
Potency [2]: inactive
Potency [3]: inactive
Potency [4]: inactive
Potency [5]: inactive
Potency [6]: inactive
Potency [7]: inactive
Potency [8]: inactive
Potency [9]: inactive
Potency [10]: inactive
Potency [12]: inactive
Potency [20]: inactive
Potency [13]: inactive
Potency [14]: inactive
Potency [15]: inactive
Potency [16]: inactive
Potency [18]: inactive
Potency [19]: inactive

CCC(C)(CN(C)C)OC(=O)c1ccccc1 (stereo not drawn)
Potency [1]: inactive
Potency [2]: inactive
Potency [3]: inactive
Potency [4]: inactive
Potency [5]: inactive
Potency [6]: inactive
Potency [7]: inactive
Potency [8]: inactive
Potency [9]: inactive
Potency [11]: inactive
Potency [12]: inactive
Potency [20]: inactive
Potency [13]: inactive
Potency [14]: inactive
Potency [15]: inactive
Potency [16]: inactive
Potency [17]: inactive
Potency [18]: inactive

CC(C)(C)C1CCC(CC2=C(O)c3ccccc3C(=O)C2=O)CC1 (stereo not drawn)
Potency [1]: 29.8 µM (active)
Potency [2]: inactive
Potency [3]: inactive
Potency [4]: inactive
Potency [5]: inactive
Potency [6]: inactive
Potency [7]: inactive
Potency [8]: inactive
Potency [9]: inactive
Potency [11]: inactive
Potency [12]: inactive
Potency [20]: inactive
Potency [13]: inactive
Potency [15]: inactive
Potency [16]: inactive
Potency [18]: inactive
Potency [19]: inactive

Clc1ccc(C(Cn2ccnc2)OCc2ccc(Sc3ccccc3)cc2)c(Cl)c1 (stereo not drawn)
Potency [1]: inactive
Potency [2]: inactive
Potency [3]: inactive
Potency [4]: inactive
Potency [5]: inactive
Potency [6]: inactive
Potency [7]: inactive
Potency [8]: inactive
Potency [9]: inactive
Potency [10]: inactive
Potency [20]: inactive
Potency [14]: inactive
Potency [15]: inactive
Potency [16]: inactive
Potency [18]: inactive
Potency [19]: inactive

CCN(CC)c1ccc(N=Nc2ccccc2)cc1
Potency [1]: inactive
Potency [2]: inactive
Potency [3]: inactive
Potency [4]: inactive
Potency [5]: inactive
Potency [6]: inactive
Potency [7]: inactive
Potency [8]: inactive
Potency [9]: inactive
Potency [10]: inactive
Potency [11]: inactive
Potency [13]: inactive
Potency [15]: inactive
Potency [16]: inactive
Potency [17]: inactive
Potency [18]: inactive
Potency [19]: inactive

CC(C)CCOC(=O)c1ccc(N(C)C)cc1
Potency [1]: inactive
Potency [2]: inactive
Potency [3]: inactive
Potency [4]: inactive
Potency [5]: inactive
Potency [6]: inactive
Potency [7]: inactive
Potency [8]: inactive
Potency [9]: inactive
Potency [10]: inactive
Potency [12]: inactive
Potency [20]: inactive
Potency [13]: inactive
Potency [14]: inactive
Potency [15]: inactive
Potency [16]: inactive
Potency [18]: inactive
Potency [19]: inactive
